The text below walks through data of PubChem BioAssay AID2546 (National Center for Advancing Translational Sciences (NCATS), 2010).

Structures are written as SMILES. Among all 310,000 compounds or so, about 11,000 (3.5%) were called active. About 8% were inconclusive and are not listed. The entries come from a sample that favours actives as a whole. Values without a mark were called inactive. Calls follow the shape of the dose curve; as a rule, active = well fitted inhibition curve with a large enough effect; inconclusive = small, poorly fitted or top-dose-only effect, or effect the other way; inactive = flat fitted curve, though single readings scatter.
% is scaled to controls: 0 for no effect and ±100 for the full control effect; potency is read from the fitted curve at half-maximal effect.

The nature of this test: VP16 counterscreen qHTS for inhibitors of ROR gamma transcriptional activity. Also: nearly all actives have a fitted effect of over 50% in size. Particulars: Drosophila S2 Gal4-VP16 UAS-luciferase, luminescence, 20 h; series mostly up to 53.6 µM; activity, negative = inhibition: at the top concentration. From the text: NIH Molecular Libraries Probe Production Network [MLPCN]
NIH Chemical Genomics Center [NCGC]
Assay Provider: Dan Littman, New York University
The retinoic acid-related orphan receptor (ROR) gamma is a transcription factor that has a central role in the differentiation of Th17 cells, a subset of T helper cells that secrete the inflammatory cytokines IL-17, IL-17F, and IL-22. Th17 cells have been implicated in graft versus host disease, autoimmune disease and asthma. ROR gamma is induced in naive T helper cells in the presence of TGF-beta combined with IL-6, IL-21, or IL-23, and thereafter directs the expression of the Th17 lineage cytokines. To identify nonspecific inhibitors, a Drosophila Schneider cell line was stably transfected with two vectors: a gene expressing a fusion of the Gal4 DNA binding domain and VP16 transactivation domain under the control of the metallothionine promoter and a Photinus luciferase reporter regulated by the Gal4 binding site enhancer, UAS. […] Small molecule inhibitors that inhibit components common to the RORgt and VP16 assays, such as the Gal4 DNA binding domain or the UAS luciferase reporter, will be active in both assays and thus scored as nonspecific.
For screening, 600 cells in 4 uL/well were dispensed into white solid 1536-well plates (Grenier) using a solenoid-based dispenser. Following transfer of 23 nL compound or DMSO vehicle by a pin tool, the plates were incubated 1 hr at ambient temperature, and 1 uL/well copper sulfate (700 uM final concentration) was added. The plates were centrifuged 15 s at 1000 RPM and incubated 20 hr at ambient temperature. After addition of 1.5 uL Photinus luciferase detection reagent, the plates were incubated 10 min at ambient temperature and then read by a ViewLux (Perkin Elmer) to detect luminescence.
(In general: A counterscreen serves to expose hits that act by an unwanted route or on another target.)
As for `Cc1sc2nc(SCCO)n(-c3ccccc3)c(=O)c2c1C`, the “activity, negative = inhibition” value is -3%.
The same measure, in the same setting: for `CCOc1ccc(NC(=O)[C@H](C)NC(=O)C2CC(=O)N(c3ccc(OC)cc3)C2)cc1` (stereo partly specified) the value was -0.627%.
Regarding `Cc1cc(Cl)c2oc(C(=O)N(C)C(C)c3ccccn3)c(C)c2c1` (stereo unspecified), the “activity, negative = inhibition” value was 27.8%.
Regarding `Cc1ccc(S(=O)Cc2ccc(C(=O)N3CCN(C4CCCCC4)CC3)o2)cc1` (stereo unspecified), the “activity, negative = inhibition” value is -1.07%.
On the same count and under the same terms, for `COc1ccc(NC(=O)CCCC2CCCCC2)c(OC)c1` the value was 9.83%.
On the same count and under the same terms, for `COc1ccccc1-c1nnc(SCC(=O)Nc2ccccc2)o1` the value was -26.6%; for `O=C(COC(=O)c1cccs1)Nc1ccccc1Cl`, 14.2%; for `O=C(Nc1ccc(C(=O)NCc2ccccc2Cl)cc1)C1=CSCCO1`, -5.26%.
`O=C(CCCCCNC(=O)c1ccccc1)N/N=C/c1ccccc1`: the “activity, negative = inhibition” value is -1.19%.
As to `CC1=NN(C(=O)c2ccccc2Br)C(O)(c2cccnc2)C1` (stereo unspecified), the Potency was 12.6 µM (active).
With `O=C(CN1CCCCCC1)Nc1c(Cl)cc(Cl)cc1Cl`, the “activity, negative = inhibition” value is 17.5%.
The same measure, in the same setting: for `CCc1ccc(C(=O)NN=C2CCCCCC2)s1` the value was -2.72%; for `CCn1cc(S(=O)(=O)c2cccc(C)c2)c(=O)c2cc(F)c(N3CCN(C)CC3)cc21`, 0.516%.
Take `COc1ccc(-c2nnc(SCC(=O)c3cccs3)o2)c(OC)c1`: the “activity, negative = inhibition” value is -2.89%.
Take `CC1=NN(Cc2ccccc2)C(=O)/C1=C/c1ccc(N(C)C)cc1`: the “activity, negative = inhibition” value is 4.44%.
On the same count and under the same terms, for `CN1/C(=C\C(=O)c2cccnc2Cl)C(C)(C)c2ccccc21` the value was -8.82%; for `Cc1ccc(C(=O)CSc2nnc(Cn3nnc4ccccc43)n2C)cc1`, 15.3%.
Take `CN1CCN(CCCNC(=O)c2ccc(/C=C3\Oc4ccccc4N(Cc4ccc(Cl)cc4)C3=O)cc2)CC1`: the Potency is 11.2 µM (active).
Regarding `CCCc1nn2c(=O)cc(CSCC(=O)Nc3cccc(C)c3)nc2s1`, the “activity, negative = inhibition” value is 0.474%.
Take `COc1ccc(C(=O)NCc2nnc(SCC(=O)NC3=NCCS3)n2C)cc1`: the “activity, negative = inhibition” value was 2.32%.
Still for that read-out and setting: for `CCCCCCC(O)(CCN1CCCCC1)c1ccccc1` (stereo unspecified) the value was -16.4%.
In the case of `CCN(CC)CCn1c(=S)[nH]c2ncccc2c1=O`, the “activity, negative = inhibition” value is 7.04%.
Still for that read-out and setting: for `CCC(=O)N1CCN(c2ccccc2NC(=O)COc2cccc(C)c2C)CC1` the value was 4.11%; for `CCOc1ccc2[nH]c(C(=O)N/N=C/c3cccc(OC)c3OC)cc2c1`, 4.44%.
On to `CCN(CC)CCn1c(/N=C/c2cc(Br)ccc2O)nc2ccccc21`, for which the Potency was 6.31 µM (active).
`O=c1oc(-c2ccco2)nc2sc3c(c12)CCCCC3`: the “activity, negative = inhibition” value was -24%.
On the same count and under the same terms, for `CCN1CCN(c2sc(S(C)(=O)=O)nc2S(=O)(=O)c2ccc(Cl)cc2)CC1` the value was 1.58%; for `COc1ccc(/C=C/C(=O)NC(=S)N2CCCC(C(N)=O)C2)cc1` (stereo unspecified), -11.2%; for `O=[N+]([O-])c1ccc2c(c1)Nc1nc3ccccc3nc1N2`, 5.07%.
As to `Cc1n[nH]c(=O)n1-c1ccc(Oc2ccccc2)cc1`, the Potency was 0.891 µM (active).
As to `COc1ccc(-c2nn(-c3ccccc3)cc2C(=O)Nc2nc(CC(C)=O)ns2)cc1`, the Potency is 12.6 µM (active).
Turning to `O=C(NCc1ccccc1)c1onc(CSc2nc3ccccc3[nH]2)c1C(=O)NCc1ccccc1`, the “activity, negative = inhibition” value is -0.36%.
The same measure, in the same setting: for `FC(F)(F)c1nnc2c3ccccc3c(Cl)nn12` the value was -10.7%; for `CS(=O)(=O)N1CCc2nc(-c3ccccc3)sc2C1`, -15.1%.
Same read-out and setting: for `CCOC(=O)c1c(C)[nH]c(C)c1S(=O)(=O)N(C)CC(=O)Nc1ccccc1C` the value was 0%; for `CC(=O)Nc1ccc(S(=O)(=O)N2CCC(C(=O)NC3CC3)CC2)cc1`, -7.7%.
On the same count and under the same terms, for `O=C(O)C1CC=CCC1C(=O)Nc1ccccc1C(=O)N1CCN(c2ccccc2)CC1` (stereo unspecified) the value was 13.5%.
With `O=C1N=C(N2CCc3ccccc3C2)S/C1=C\c1ccc(O)cc1`, the Potency was 1.58 µM (active).
Consider `CCC(=C/c1sc2ccc3ccccc3c2[n+]1C)/C=C1\Sc2ccc3ccccc3c2N1C`, for which the Potency is 1 µM (active).
Take `O=C(NCCc1ccccc1)c1ccc2c(c1)N(Cc1ccccc1)CCS2`: the “activity, negative = inhibition” value is -10%.
Take `CCOC(=O)c1ccc(NC(=O)c2nc[nH]c2C(=O)NCc2ccccc2)cc1`: the Potency was 5.62 µM (active).
As to `O=C(c1ccc(OC2CCN(C/C=C/c3ccc(F)cc3)CC2)cc1)N1CCCCC1`, the “activity, negative = inhibition” value is 7.64%.
On the same count and under the same terms, for `Cc1ccccc1OC/C(O)=C(\C#N)c1nc2ccccc2[nH]1` the value was -17.7%; for `O=C(Nc1nc2ccc([N+](=O)[O-])cc2s1)c1ccncc1`, -3.85%.
As for `CCOc1cc(/C=N/n2cnnc2)c(Br)cc1O`, the Potency was 5.62 µM (active).
Consider `O=C1c2cccc3c([N+](=O)[O-])ccc(c23)C(=O)N1CC1CCCO1` (stereo unspecified), for which the Potency was 5.62 µM (active).
`COc1ccc(N2CCN(S(=O)(=O)c3ccc4c(c3)NC(=O)C(C)C(=O)N4)CC2)cc1` (stereo unspecified): the “activity, negative = inhibition” value is 0.791%.
On the same count and under the same terms, for `CC(C)c1ccc(NC(=O)[C@@H](NC(=O)N2CC(=O)Nc3ccccc32)C(C)C)cc1` the value was 12.5%; for `CCCc1cc(C(=O)N2CCCC(CO)(CCCc3ccccc3)C2)n(C)n1` (stereo unspecified), 3.03%.
Same read-out and setting: for `CC(Oc1cccc(Cl)c1)C(=O)NC1CC(C)(C)NC(C)(C)C1` (stereo unspecified) the value was -0.763%.
The same measure, in the same setting: for `Cc1cc(=O)[nH]c(SCc2cccc(F)c2)n1` the value was 11.1%.
